High-throughput results: PubChem, National Center for Advancing Translational Sciences (NCATS)
Only a selection was taken, and hits are over-represented in it overall.
Shiga inhibitor – Shiga toxin inhibition; AID 2315; inhibition, % at 38.7 µM; Vero cells, Shiga toxin protein synthesis inhibition reporter; 9.2% of 290,000 active; in the data active means inhibition mostly above about 28%, no sharp cut-off; inactive means mostly below about 43%; further: 0% is about no effect
Giardia FBPA inh – Giardia lamblia aldolase inhibition. purified Giardia FBPA. Potency, µM (series often up to 59.6 µM), for inactives: top-dose activity, negative = inhibition, hits mostly inhibitors. 0.71% of 290,000 active; further: potency means the concentration at half of the fitted maximal effect; on the % scale 0 is the no-effect control and ±100 the full control effect; nearly all actives have a fitted effect of over 55% in size
Target sequence (A8B2U2 whole entry, looked up): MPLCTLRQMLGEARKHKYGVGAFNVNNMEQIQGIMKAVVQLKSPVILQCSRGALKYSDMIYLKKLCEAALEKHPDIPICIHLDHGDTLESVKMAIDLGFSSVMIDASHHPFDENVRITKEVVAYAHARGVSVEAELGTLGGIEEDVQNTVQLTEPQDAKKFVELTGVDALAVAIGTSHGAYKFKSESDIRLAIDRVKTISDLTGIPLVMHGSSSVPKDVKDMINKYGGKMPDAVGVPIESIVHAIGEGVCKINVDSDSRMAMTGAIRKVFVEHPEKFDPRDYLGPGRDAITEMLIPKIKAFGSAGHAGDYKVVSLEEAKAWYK
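Giardia FBPA (40 nM reagent) was preincubated 10 min at RT with compound (up to 57.5 uM final), then substrate plus GAPDH/TPI/NAD/arsenate coupling system with diaphorase/resazurin was added; resorufin fluorescence (525/598 nm) was read after 20 min.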
Sm TGR inh – S. mansoni TGR enzyme inhibition; Q962Y6; AID 485364; purified TGR, DTNB reduction, TNB absorbance 405 nm; Potency, µM (doses to about 114 µM), for inactives: at the top dose activity change, negative = inhibition, actives largely listed as inhibitors; 3% of 360,000 active; further: potency means the concentration at half of the fitted maximal effect; on the % scale 0 is the no-effect control and ±100 the full control effect; nearly all actives have a fitted effect of over 60% in size
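First, TGR (20 nM dispensed) and NADPH were mixed with compound. Second, a 15 min room-temperature incubation followed. Third, further NADPH and then DTNB were added to start the reaction. Finally, TNB absorbance was monitored kinetically.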
LmPK inh – blocks Leishmania mexicana pyruvate kinase activity. Q27686. purified LmPK, Kinase-Glo ATP luminescence, 1 h. Potency, µM (titrated, usually from 57.5 µM), inactives show top-dose activity change, negative = inhibition, most hits filed as inhibitors. 0.37% of 290,000 active; further: potency means the concentration at half of the fitted maximal effect; on the % scale 0 is the no-effect control and ±100 the full control effect
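In 50 mM imidazole pH 7.2 with 7 mM MgCl2, LmPK (0.1 nM) turned over PEP (0.5 mM) and ADP (0.1 mM) for 1 h at room temperature. Luciferase read-out of ATP.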
TbPYK inhibitor – inhibitors of Trypanosoma brucei pyruvate kinase | TbPYK enzyme, Kinase-Glo Plus ATP luminescence, 45 min | Potency, µM (titrated, usually from 76.8 µM), without a hit: at the highest dose activity, negative = inhibition, most hits filed as inhibitors | 0.12% of 410,000 active; further: potency means the concentration at half of the fitted maximal effect; on the % scale 0 is the no-effect control and ±100 the full control effect; nearly all actives have a fitted effect of over 50% in size
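Activity of T. brucei pyruvate kinase was followed by Kinase-Glo Plus luminescence after the enzyme reacted 45 min at room temperature with 130 uM ADP (final) and substrate. Test compounds were added before ADP at multiple concentrations.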
Cycloheximide cs – affects cycloheximide protein synthesis inhibition readout, counter-screen; cell reporter, cycloheximide protein synthesis inhibition counterscreen; max response, %; 12% of 300,000 active; in the data active means max response mostly above about 13%, no sharp cut-off; inactive means mostly below about 14%; further: read at 38.3 µM for the half of the compounds with a filed dose; 0% is about no effect
Starred values were filed as active, the others as inactive. Unless noted, the call rests on the fitted dose curve; in most records, active means well fitted curve in the direction sought with a large enough effect; inconclusive means small, poorly fitted or top-dose-only effect, or another doubt; inactive means no such curve, though single readings can be large; an effect the other way counts as inactive or inconclusive.

Screening COc1ccccc1CN1CC[C@@]2(CCCN(S(=O)(=O)c3ccccc3)C2)C1 returned Giardia FBPA inh 0% and TbPYK inhibitor 0%.
`COC(=O)COc1ccc(/C=C2\C(=O)NC(=S)N(c3ccc(C)cc3)C2=O)cc1OC` gave Shiga inhibitor -10, Giardia FBPA inh -6%, Sm TGR inh 13µM*, LmPK inh 14%, TbPYK inhibitor inconclusive and Cycloheximide cs -3.
Screening CCc1cc2ccc(OC)cc2nc1SCC(=O)NNC(=O)c1ccco1 returned Shiga inhibitor 3, Giardia FBPA inh -7%, Sm TGR inh 8.9µM*, LmPK inh 6%, TbPYK inhibitor -3% and Cycloheximide cs -1.
`O=C(O)c1ccc(S(=O)(=O)N[C@@H](Cc2ccc(O)cc2)C(=O)O)cc1` gave Shiga inhibitor -7, Giardia FBPA inh 12%, Sm TGR inh 45µM* and Cycloheximide cs -9.
For CN1CCN(C(=O)C2=C[C@H](c3ccc(C(F)(F)F)cc3)C[C@H](OCCCCO)O2)CC1 the results were TbPYK inhibitor -4%.
O=C(/C=C/c1ccco1)N1CCCC(c2ccccc2)C1 (stereo unspecified) was read as Shiga inhibitor 47*, Giardia FBPA inh 0%, LmPK inh 2%, TbPYK inhibitor -13% and Cycloheximide cs 23*.
For CN(CCc1ccccn1)C(=O)Nc1ccc(Cl)cc1 the results were Shiga inhibitor 97, Giardia FBPA inh 0%, Sm TGR inh -1%, LmPK inh -3%, TbPYK inhibitor -9% and Cycloheximide cs 32*.
For N#Cc1c2n(c(=S)n(-c3ccc(F)cc3)c1=O)CCCCC2 the results were Shiga inhibitor -9, Giardia FBPA inh 6%, Sm TGR inh -5%, LmPK inh -1%, TbPYK inhibitor 10% and Cycloheximide cs -8.
Screening COc1cc(/C=N/Nc2ccccn2)cc(OC)c1O returned Shiga inhibitor 63*, Giardia FBPA inh -10%, Sm TGR inh -19%, LmPK inh inconclusive, TbPYK inhibitor -32% and Cycloheximide cs 25*.
CCC(=O)N1CCN(c2ccc(NC(=O)c3ccco3)cc2Cl)CC1 was read as Shiga inhibitor 38, Giardia FBPA inh -2%, Sm TGR inh 1%, LmPK inh -2%, TbPYK inhibitor -5% and Cycloheximide cs 15*.
Screening CC(C)(C)Cn1nc(-c2ccc(Cl)cc2)c2c(N)ncnc21 returned Giardia FBPA inh 5%.
For CCC(=O)NC(c1cccs1)c1cc([N+](=O)[O-])c2cccnc2c1O (stereo unspecified) the results were Shiga inhibitor -11, Giardia FBPA inh inconclusive, Sm TGR inh -19%, LmPK inh 1%, TbPYK inhibitor 0% and Cycloheximide cs -3.
For CCOc1cccc(C(=O)Nc2nnc(-c3ccco3)s2)c1 the results were Shiga inhibitor 92*, Giardia FBPA inh -25%, Sm TGR inh inconclusive, LmPK inh -6%, TbPYK inhibitor -13% and Cycloheximide cs 31*.
CC(=O)Nc1cccc(-c2csc(C(O)c3ccc(F)c(F)c3)n2)c1 (stereo unspecified) was read as TbPYK inhibitor 3%.
Screening CCN(CCNC(=O)C1CCN(Cc2nc(-c3ccc(Cl)cc3)oc2C)CC1)c1ccccc1 returned Shiga inhibitor -5, Giardia FBPA inh 2%, Sm TGR inh 0%, LmPK inh 3%, TbPYK inhibitor 4% and Cycloheximide cs 2.
COc1ccc(C2(c3ccc(OC)cc3)NC(=O)N(CC(=O)Nc3ccc(C(=O)N(C)C)cc3)C2=O)cc1 was read as Shiga inhibitor -12, Sm TGR inh -15%, LmPK inh 0%, TbPYK inhibitor -11% and Cycloheximide cs -2.
Screening Cc1ccc2nc(N(CCN(C)C)C(=O)c3cc(Cl)sc3Cl)sc2c1 returned Shiga inhibitor 33*, Giardia FBPA inh -18%, Sm TGR inh 4%, LmPK inh 1%, TbPYK inhibitor 7% and Cycloheximide cs 22*.
O=C(CCNc1ccc(Br)cc1)c1cccc([N+](=O)[O-])c1 was read as Shiga inhibitor -13, Giardia FBPA inh -2%, Sm TGR inh 0.4µM*, LmPK inh 0%, TbPYK inhibitor -18% and Cycloheximide cs -1.
